TTR transcr act: TTR transcription activators in neuroblastoma reporter cells, primary screen, cell-based, luminescence, SH-SY5Y, TTR promoter Gaussia luciferase; 100% = recombinant luciferase protein wells; activation, % at 16.7 µM; hit rate 1.3% among 92,000; AID 1117267, 2014;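 active = activation above the mean of all tested compounds plus 3 SD, cut at about 9.5% in these data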;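 note: cells exposed to compounds for one day before reading; 0% = median of all test compound wells on the plate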
HuH7 TTR inh: TTR promoter reporter inhibitors in hepatoma cells, counter-screen for TTR transcription activator project, cell-based, luminescence, HuH7 hepatoma; shares compounds with TTR transcr act; HuH7 TTR promoter-Gaussia luciferase reporter; inhibition, % at 16.7 µM; hit rate 4% among 1,100; AID 1117279, 2014;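 active = average inhibition above the solvent-only control wells' mean plus 3 SD, cut at about 15% in these data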;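 note: 0% = cells with DMSO only and 100% = cells with inhibitor control FD; inhibitors lower well luminescence so higher value means more inhibition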
TTR act confirm: TTR transcription activators, retest, confirmation, cell-based, luminescence, SH-SY5Y, triplicate; shares compounds with TTR transcr act; SHSY5Y TTR promoter Gaussia luciferase; 100% = purified Lucia enzyme wells, no cells; activation, % at 16.7 µM; 1,100 tested, under 10 active;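 active = mean activation above a set limit taken from the earlier primary screen, cut at about 11% in these data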;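 note: 0% = DMSO-treated cells and 100% = recombinant Lucia luciferase without cells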
Starred values were filed as active, the others as inactive. Many of the other results were omitted from the sample, so hits are more common in it than they were.

SMILES | TTR transcr act | others
CCN(Cc1nc(-c2cccc(C)c2)no1)C(=O)c1ccco1 | 0
O=C(O)CCC(=O)N1CCN(S(=O)(=O)c2cccs2)CC1 | 4
O=C(Cn1nnc(-c2ccccc2)n1)c1ccccc1 | 0
COc1cc(OC)c(NC(=O)c2cccc(F)c2)cc1Cl | -2
CC(C)(C)CC(=O)NCc1ccc(F)cc1 | 15* | HuH7 TTR inh=-15;TTR act confirm=-1
CC1=NN(C(C#N)c2ccccc2)C(C)(C)C1 (configuration not stated) | 0
Cc1ccc(-c2nn3c(C)nnc3s2)cc1NC(=O)c1ccc(-c2ccc(Cl)cc2Cl)o1 | 0
O=C(NCc1ccccc1)c1cc2ccccc2oc1=O | 0
COC(=O)CSC1=C(C#N)C(c2ccccc2F)CC(=O)N1 (configuration not stated) | -1
CC1CCCN(CCOCCSc2ccccc2)C1 (configuration not stated) | 1
CCCc1cc(C(=O)Nc2ccc(C(=O)c3ccc(C)cc3)cc2)n(C)n1 | -1
Cc1cc(-c2ccccc2)[nH]c(=O)c1C#N | 0
O=C(COC(=O)c1ccccc1O)NNC(=O)c1ccc(Br)cc1 | 9.9* | HuH7 TTR inh=-5;TTR act confirm=2
O=S(=O)(c1ccccc1)C1CC1(c1ccccc1)c1ccccc1 (configuration not stated) | 14* | HuH7 TTR inh=-3;TTR act confirm=0
CN(C)S(=O)(=O)c1cccc(NC(=O)COC(=O)CCOc2ccccc2)c1 | 0
CCCN(N=Nc1cccc([N+](=O)[O-])c1)c1cccc([N+](=O)[O-])c1 | -2
COCCCn1c(-c2cccc(Cl)c2)nc2c1c(=O)[nH]c(=O)n2Cc1ccccc1 | -2
COC(=O)CC(NC(=O)Nc1ccc(C)cc1)c1cccc([N+](=O)[O-])c1 (configuration not stated) | 0
CC(C)CC(NC(=O)C(Cc1ccc(OCc2ccccc2)cc1)NC(=O)OC(C)(C)C)C(N)=O (configuration not stated) | -3
Cc1ccc(-c2nc3ccccc3nc2-c2ccccc2)cc1 | 2
CCOC(=O)C(=O)Nc1ccccc1C#N | 25* | HuH7 TTR inh=-3;TTR act confirm=2
OC(COC(c1ccc(Cl)cc1)c1ccc(Cl)cc1)CN1CCN(c2ccccn2)CC1 (configuration not stated) | 0
Cc1c(-c2ccc(Cl)cc2)[n+](=O)c2c(n1[O-])CCCC2 | 0
CCOP(=O)(OCC)C(NC(=O)Nc1ccc(C)cc1)C(N)=O (configuration not stated) | 1
OC(CN1CCN(c2ccccn2)CC1)Cn1c2ccc(Cl)cc2c2cc(Cl)ccc21 (configuration not stated) | 36* | HuH7 TTR inh=-6;TTR act confirm=1
SMILES | TTR transcr act | others
COC(=O)[C@@]1(C)[C@H]2C(=O)N(Cc3ccccc3)C(=O)[C@H]2[C@H]2CN=C(SCc3ccccc3)N21 | 2
CCOc1ccc(N2C(=O)CC(Sc3nc(C)cc(C)c3C#N)C2=O)cc1 (configuration not stated) | 0
COc1cc(CNCCCCO)ccc1OCc1ccccc1F | 0
COc1ccc(S(=O)(=O)NCCc2c(C)nn(C)c2Oc2ccccc2)cc1 | -1
CN(C)N1C(=O)CC(N2CCCCC2)C1=O (configuration not stated) | -2
O=C(COC(=O)c1cc(S(=O)(=O)N2CCOCC2)ccc1F)NCCc1ccc(F)cc1 | 0
CCOC(=O)NC1=NCC(C)(C)S1 | -1
Cc1cc(C)nc(NS(=O)(=O)c2ccc(NC(=S)NC(=O)C(C)(C)C)cc2)n1 | -1
CCn1c(=O)cc(SCC(=O)N2CCN(Cc3ccc4c(c3)OCO4)CC2)c2ccccc21 | 1
C=CCC[C@@H](Cc1ccc(F)cc1)C(=O)OC[C@H](Cc1c[nH]c2ccccc12)NC(=O)[C@@H](CC=C)CC(=O)N[C@H](CO)Cc1ccccc1 | -4
CCn1c(CN2CCOCC2)nnc1SCC(=O)Nc1cccc(C)c1 | 21* | HuH7 TTR inh=-17;TTR act confirm=-1
CN(Cc1nc2ccccc2n1C)c1ccccc1 | 2
COc1cc(/C=C(\C#N)C(=O)Nc2ccccn2)ccc1O | 1
CCOc1cc(N2CCOCC2)c(OCC)cc1NC(=O)CN1C(=O)NC(CC(C)C)C1=O (configuration not stated) | 0
Cc1ccc(F)cc1NC(=O)c1cccc2nccnc12 | -2
Cc1ccc(N2CCN(C(=S)c3ccc(-c4cccc([N+](=O)[O-])c4)o3)CC2)cc1 | 1
Cc1cc(C)cc(Oc2nc(-c3ccccc3)cc(C)c2S(C)(=O)=O)c1 | 3
COc1ccc(OCC(=O)NNC(=O)C(=O)Nc2cc(OC)ccc2OC)cc1 | 2
CCOC(=O)C1=C[C@@H](CC)N(S(=O)(=O)c2ccc([N+](=O)[O-])cc2)[C@H]1c1ccccc1 | 48* | HuH7 TTR inh=-4;TTR act confirm=0
COc1ccccc1NC(=O)COC(=O)C1CC2C=CC1C2 (configuration not stated) | 0
Cc1cccc(CSc2nnc(NC(=O)c3ccco3)s2)c1 | 2
Cc1cccc(NC(=O)CCCSc2nc3ccccc3[nH]2)c1 | 1
Cc1cccc(NC(=O)CCC(=O)N/N=C/c2ccco2)c1 | 9.7* | HuH7 TTR inh=-15;TTR act confirm=0
Cc1ccccc1C(=O)NCC(=O)c1ccccc1 | 2
Cc1ccc(-c2cnc(SCCNC(=O)c3ccco3)[nH]2)cc1 | 0
SMILES | TTR transcr act | others
O=C(CSc1ncccn1)N1CCN(Cc2ccccc2)CC1 | 15* | HuH7 TTR inh=7;TTR act confirm=-1
CCOC(=O)[C@H]1[C@H]2COc3ccccc3[C@@H]2N2C(=O)c3ccc(Cl)cc3NC(=O)[C@@]12C | 0
COc1ccccc1NC(=O)CC(c1ccc(OC(C)C)cc1)c1ccccc1OC (configuration not stated) | -2
COc1ccc(C(C)NC(=O)CCc2ccccc2)cc1 (configuration not stated) | 0
NC(=NCCc1ccccc1)NS(=O)(=O)c1cccs1 | 19* | HuH7 TTR inh=-8;TTR act confirm=0
O=C1OCC(CO)(CO)N=C1NNc1ccc(Cl)c(Cl)c1 | 0
O=C(CSc1nnc(-c2ccc(S(=O)(=O)N3CCCC3)cc2)o1)NCc1ccccc1 | 3
COc1ccccc1Nc1nnc(SCC(=O)Nc2cc(C)on2)s1 | 10
Cc1cc2nc(-c3cccc(Br)c3)c(Cc3ccsc3)n2c(C)c1Br | -1
COc1cccc(C2NC(=O)NC(C)=C2C(=O)Nc2ccc(C)cc2)c1 (configuration not stated) | 21* | HuH7 TTR inh=-11;TTR act confirm=0
CC(C)(O)[C@H](O)COc1c2ccoc2cc2oc(=O)ccc12 | 6
C=C(C)Cn1c(N2CCN(c3ccc(OC)cc3)CC2)nc2c1c(=O)n(C)c(=O)n2C | -4
CCn1cc(CN2CCC(C(=O)Nc3ccc(Oc4ccccc4F)cc3)CC2)cn1 | -2
Cc1ccc([C@H]2C(C(=O)O)=CC[C@@H](c3ccc(Cl)cc3)N2S(=O)(=O)c2ccc(C)cc2)cc1 | -3
COc1ccc(NS(=O)(=O)c2cc(NC(=O)c3ccco3)ccc2N2CCCC2)cc1 | -1
O=C(CCCOc1ccc(Cl)cc1Cl)Nc1ncccn1 | 2
COc1ccc(CCNc2c3ccccc3nc3ccccc23)cc1OC | 11* | HuH7 TTR inh=-17;TTR act confirm=14*
Cc1cccc(CN2CCN(C3CN(CCc4ccccc4)S(=O)(=O)C3)CC2)c1 (configuration not stated) | 3
COc1cc(Cl)c(CN2CCC(CCC(=O)NC3CC3)CC2)cc1OC | 1
O=C(CCN1CCOCC1)NCc1ccccc1 | 1
O=C(NCc1cccc(Cl)c1)NC(=O)c1csc([N+](=O)[O-])c1 | 12* | HuH7 TTR inh=-9;TTR act confirm=0
Nc1cc(C(=O)N2CCN(c3cccc(Cl)c3)CC2)ccc1N1CC2CC(C1)c1cccc(=O)n1C2 (configuration not stated) | -2
C[C@@H]1CCCCO[C@@H](CN(C)S(=O)(=O)c2ccc(F)cc2)[C@@H](C)CN([C@H](C)CO)C(=O)c2cc(N(C)C)ccc2O1 | -1
O=C(Oc1cccc2ccccc12)c1ccccc1 | 0
NS(=O)(=O)c1ccc(N/N=C/c2ccc3c(c2)OCO3)c([N+](=O)[O-])c1 | -1

Screening data as filed in PubChem BioAssay.
